Bioassay records: PubChem BioAssay, National Center for Advancing Translational Sciences (NCATS)
Sampled rows, rich in hits. Any-hit rate of the full collection: about 2.6%.
PK Bst: alters activity of Bacillus stearothermophilus pyruvate kinase. purified pyruvate kinase, luminescence ATP production; ribose 5-phosphate activator present at AC10. Potency, µM. actives 1.2% (n = 51,000); in the data active means potency below about 11 µM; inconclusive means mostly about 12 µM to 25 µM;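 the screen sought inhibitors and activators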;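 further: potency means the concentration at half of the fitted maximal effect; scaled between full activation by ribose 5 phosphate and full inhibition by luteolin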
Epigenetic mod: epigenetic modulators derepressing GFP locus in mouse cells | mouse C127i GFP locus derepression, cytometry, 30 h | Potency, µM (titrated, usually from 46.1 µM), inactives show at the top dose GFP derepression (activation) | actives 0.09% (n = 68,000) | AID 597; further: % of control where 0% means no effect
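Derepression screen: silenced CMV-GFP reporter in murine C127i cells, 30 h compound incubation at 37 C, washed cells imaged by laser-scanning cytometer to enumerate GFP-expressing objects of 20 to 120 um.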
HBB splicing: hemoglobin beta splicing modulation. HBB splicing reporter cell assay, activation; EGFP reporter with mutant IVS2-654 intron; response scale: normalised to 500 nM splice-correcting PNA. Potency, µM (series often up to 46.1 µM), inactives show at the highest dose activation, usual class: activators. actives 0.06% (n = 65,000); further: potency means the concentration at half of the fitted maximal effect; 0% is about no effect
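Compounds were applied for 2 days to HeLa EGFP-654 cells, 500/well in Optimem with 2% FCS. The reporter's EGFP is disrupted by mis-splicing of beta-globin intron IVS2-654. Readout: summed well GFP fluorescence from 488 nm laser scanning; reference was 500 nM antisense […] 654 PNA.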
Luciferase inh: firefly luciferase inhibition. P08659. purified firefly luciferase, luminescence, 8 min. Potency, µM (doses to about 57.1 µM), inactives show top-dose activity change, negative = inhibition, actives largely listed as inhibitors. actives 2.2% (n = 72,000); further: potency means the concentration at half of the fitted maximal effect; on the % scale 0 is the no-effect control and ±100 the full control effect; nearly all actives have a fitted effect of over 40% in size
Target sequence (P08659 whole entry, looked up): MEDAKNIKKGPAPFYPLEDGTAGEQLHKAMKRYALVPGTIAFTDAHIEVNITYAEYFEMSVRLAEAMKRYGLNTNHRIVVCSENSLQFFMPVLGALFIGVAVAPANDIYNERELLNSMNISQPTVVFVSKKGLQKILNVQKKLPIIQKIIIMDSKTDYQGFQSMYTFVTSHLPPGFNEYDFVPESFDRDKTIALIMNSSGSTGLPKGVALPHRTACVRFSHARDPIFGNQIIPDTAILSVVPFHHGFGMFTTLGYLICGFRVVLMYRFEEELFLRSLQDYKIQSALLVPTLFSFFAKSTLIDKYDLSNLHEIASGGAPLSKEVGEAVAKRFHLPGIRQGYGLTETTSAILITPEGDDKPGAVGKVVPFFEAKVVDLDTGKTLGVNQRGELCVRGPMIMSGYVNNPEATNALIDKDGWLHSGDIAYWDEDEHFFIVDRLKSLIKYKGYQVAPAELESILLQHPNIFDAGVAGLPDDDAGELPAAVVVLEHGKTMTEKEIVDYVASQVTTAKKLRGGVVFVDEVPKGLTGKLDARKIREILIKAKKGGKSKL
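Here, luciferase activity is measured as luminescence following an 8 min room-temperature reaction at 10 uM ATP, pH 7.2. Every library sample is titrated.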
Ub-GFP proteasome: proteasome inhibitors stabilizing ubiquitin-GFP reporter; AID 526; 67,000 tested, under 10 active; Ubiquitin-GFP reporter cells, proteasome inhibition, GFP fluorescence; response scale: untreated = 0%, 10 µM MG-132 = 100%; Potency, µM (titrated, usually from 45.9 µM), without a hit: at the top dose activation (GFP accumulation), most hits filed as activators; active means well fitted activation curve with a large enough effect, not every such curve was filed as active; inconclusive means small, poorly fitted or top-dose-only effect, or another doubt; inactive means no such curve, though single readings can be large or run the other way; further: potency means the concentration at half of the fitted maximal effect
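Reporter cells (U2OS, ubiquitin-G76V-GFP fusion) are plated overnight, then treated 4 hr at 37 °C with compound titrations from 46 uM down to 2.9 nM. Activity is scaled against untreated cells and 10 uM MG-132.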
Active calls of the source: *; i = inactive; ? = inconclusive; . = no result shown; ! = not confirmed by another sample; [ ] = another dose, or the depositor's remark. Unless noted, the call rests on the fitted dose curve; in most records, active means well fitted curve in the direction sought with a large enough effect; inconclusive means small, poorly fitted or top-dose-only effect, or another doubt; inactive means no such curve, though single readings can be large; an effect the other way counts as inactive or inconclusive.

SMILES	PK Bst	Epigenetic mod	HBB splicing	Luciferase inh	Ub-GFP proteasome
COc1ccc(O)c(C(=O)CC(=O)c2ccc(F)cc2)c1	.	10%	-4%	25µM*	-6%
CN(C)c1cccc(-c2nnc(SCCCC#N)o2)c1	i	-1%	0%	16µM*	3%
CCc1cc(C(C)=O)c(O)cc1OCCCCCC(C)(C)c1nn[nH]n1	.	.	-1%	.	.
CC(O)c1nc2ccccc2n1Cc1nnc(-c2ccc(Cl)cc2)o1 (centres undefined)	2.5*	4%	0%[57.5 µM]	-9%	-2%
Cc1ccc(-c2nc3ccccc3[nH]2)s1	.	-2%	1%	5µM*	-13%
COc1ccc(C(=O)NCCn2ccc3ccccc32)cc1OC	.	.	-2%	10µM*	10%
CCOC(=O)c1sc(NC(=O)c2ccc(Cl)s2)cc1C	.	.	0%	?	-1%
N#Cc1nc(COc2ccccc2)oc1NCCCn1ccnc1	>57	0%	2%	-4%	-7%
CC1CCc2nc(NC(=O)Cc3cccs3)sc2C1 (centres undefined)	.	0%	0%	-25%	0%
CC[C@H](C)C(=O)O[C@@H]1CCC=C2C=C[C@H](C)[C@@H](CC[C@H]3C[C@@H](O)CC(=O)O3)[C@H]21	.	-2%	2%	-1%	-5%
COCCn1c(=O)c(-c2ccc(OC)cc2)nc2cnc(OC)nc21	.	5%[9.22 µM]	0%	1%[11.4 µM]	0%
CC(C)=CC(=O)Nc1ccc2c(c1)OCO2	i	3%	-1%	25µM*	5%
Cc1ccc(C2=N/C(=C/N3CCOCC3)C(=O)O2)cc1	.	0%	0%	20µM*	3%
c1cn2c(NC3CCCC3)c(-c3ccc(N4CCOCC4)cc3)nc2cn1	.	.	0%	2.5µM*	5%
CC(C)[C@H](NC(=O)OC(C)(C)C)[C@@H](O)CC(=O)C(C)(C)C	.	.	1%[9.22 µM]	2%[11.4 µM]	.
Cc1nn(C(=O)c2cccs2)c(N)c1-c1ccccc1	.	.	-1%	16µM*	-11%
COc1ccc(-c2cn3cc(C)ccc3n2)cc1OC	1.8*	-1%	-2%	2.5µM*	-1%
COc1ccc2oc(-c3ccccc3)c(OC)c(=O)c2c1	.	0%[9.22 µM]	.	-6%[11.4 µM]	0%
Oc1c(CN2CCN(c3ccccn3)CC2)cc(Cl)c2cccnc12	i	3.2µM*	-1%	2%	-3%
Cc1ccnc(NC(=O)CCC2CCCCC2)c1	.	2%	-1%	20µM*	13%
Cc1ccc(-c2noc(-c3cccs3)n2)cc1	.	0%	-1%[9.22 µM]	7.9µM*	1%
COc1ccc(-c2cc(-c3ccc(OC)cc3)[nH]n2)cc1	2.1*	-1%	0%	16µM*	0%
O=C(CCc1nc2ccccc2[nH]1)N1CCN(C(=O)c2ccco2)CC1	.	-9%	1%	3%	-6%
Cc1ccc(O)c(N=Nc2ccccc2)n1	.	0%	-2%	13µM*!	2%
S=C(c1ccc(-c2cccc(Cl)c2)o1)N1CCOCC1	.	0%	0%[9.22 µM]	13µM*	11%
SMILES	PK Bst	Epigenetic mod	HBB splicing	Luciferase inh	Ub-GFP proteasome
O=C(Nc1ccc2c(c1)CCC2)c1cnccn1	.	6%	4%	25µM*	4%
O=C(Nc1ccc(-c2nc3ccccc3[nH]2)cc1)c1ccco1	3.9*	0%	0%	4µM*	8%
Clc1cccc(C=NC=Nc2cccc(Cl)c2)c1	.	1%	.	2µM*	2%
COc1cc(C(=O)Nc2ccc3c(c2)OCCO3)ccc1OC(F)F	?	-1%	0%[57.5 µM]	16µM*	0%
C=CCn1cnc2c(c1=O)c1nc3ccccc3nc1n2/N=C/c1cccc(OC)c1	.	2%	3%[57.5 µM]	1%	-3%
COC(=O)c1ccccc1NC(=O)Nc1nnc(N2CCCCC2C)s1 (centres undefined)	.	.	-1%	-1%	3%
Cn1cc(-c2nc3cncnc3n(Cc3ccccc3Cl)c2=O)c2ccccc21	.	0%[9.22 µM]	9%	-4%[11.4 µM]	0%
Cn1c(=O)n2n(c1=O)[C@H]1[C@H](O)[C@H]3O[C@@H]3/C(=N/OC[C@@H](O)COCc3ccco3)[C@@H]1CC2	.	.	1%[9.22 µM]	0%[11.4 µM]	.
CCOc1ccc2nc(NC(=O)c3ccc(S(=O)(=O)N4CCOCC4)cc3)sc2c1	>57	-1%	-2%	0%	19%
NNc1nncc2ccccc12	.	2%[20.6 µM]	0%[20.6 µM]	4µM*	2%[20.5 µM]
O=C(Cc1ccc2cccnc2c1)c1ccc(O)cc1O	6*	0%	-2%	1%	5%
COc1ccc(NC(=O)C2CCC(=O)N2)cc1 (centres undefined)	.	0%	-1%	3%	10%
CO[C@@H]1COC(=O)CCC[C@@H](C)[C@H](OC)COC(=O)[C@H](Cc2ccccc2)NC(=O)C/C=C\[C@H]1C	.	.	-1%[9.22 µM]	-1%[11.4 µM]	.
CNc1ncncc1-c1ccccc1C	.	-3%[9.22 µM]	0%	4%[2.29 µM]	-1%
CC(C)OC(=O)CN1CCN(S(=O)(=O)c2cc(Cl)ccc2Cl)CC1	>57	6%	1%	1%	1%
CC1Cc2c(COc3ccccc3)nc3c(c2CO1)CN(CCOc1ccccc1)CC3 (centres undefined)	.	.	3%[9.22 µM]	.	.
Cc1cc(O)ccc1Nc1nc(-c2sc(N)nc2C)cs1	>57	0%	-1%	-1%	5%
C=CCn1c(-c2ccc(OC)cc2)nc2ccccc21	.	2%	-1%	25µM*	-1%
CCOC(=O)c1sc(NC(=O)c2c(C)nn(Cc3ccccc3)c2C)cc1C	.	1%	0%[57.5 µM]	5µM*	3%
COc1cccc(-c2cc(=O)c3cc(O)ccc3o2)c1	.	-2%[9.22 µM]	.	-12%[11.4 µM]	-9%
COc1ccc(NC(=O)N2CCC3(CC2)CCN(C(=O)c2cnccn2)CC3)cc1	.	2%[9.22 µM]	0%	-1%[11.4 µM]	-7%
COc1cccc(CNc2ncc(Br)cc2Br)c1O	>26	-3%[20.6 µM]	.	-12%[25.5 µM]	.
O=C(Nc1ncc(Cc2ccccc2)s1)C1CCCO1 (centres undefined)	.	.	0%	10µM*	6%
Cc1cccc(CNc2ccnc(-c3ccccc3C(F)(F)F)n2)c1	.	3%[9.22 µM]	0%	1%[2.29 µM]	-5%
COc1ccc(COC(=O)N/N=C2/C[C@@H](O)[C@@H](O)[C@@H]3[C@@H]4C(=O)N(Cc5ccccc5)C(=O)[C@H]4CC[C@H]23)cc1	.	.	1%[9.22 µM]	-1%[11.4 µM]	.
Oc1c(C(Nc2nc3ccccc3s2)c2ccco2)ccc2cccnc12 (centres undefined)	.	-2%	5%	-3%	2%
COc1cccc(Nc2ncc3nc(C)c(=O)n(CCc4ccccc4)c3n2)c1	.	2%[9.22 µM]	1%	0%[11.4 µM]	-10%
COc1cccc(-c2nc3ccc(O)cc3c(=O)o2)c1	11*	5%	-1%	?	-9%
c1cc2c(cc1C(N1CCNCC1)N1CCNCC1)OCO2	.	-1%[9.22 µM]	1%[9.22 µM]	3%[11.4 µM]	7%[9.17 µM]
